# Screens: PubChem, National Center for Advancing Translational Sciences (NCATS)
# Most compounds without a hit are left out; they make up all but 7.1% or so of the library.
# MCF10A rereplic = inducers of DNA re-replication in MCF 10A breast cells. MCF 10A DNA re-replication, Hoechst nuclear intensity, 48 h. Potency, µM (doses to about 46.1 µM), inactives show at the top dose activity, positive = re-replication, usual class: activators. 2.9% of 350,000 active; also: potency is read from the fitted curve at half-maximal effect; % of control where 0% means no effect; nearly all actives have a fitted effect of over 50% in size
# ATXN2 expr inh = reduces ATXN2 reporter expression in HEK-293 cells. Potency, µM (titrated, usually from 57 µM), inactives show at the top dose activity change, negative = inhibition, usual class: inhibitors. AID 1745845. 0.72% of 360,000 active. HEK-293 ATXN2-luciferase reporter, luminescence, 24 h; also: potency is read from the fitted curve at half-maximal effect; % is scaled to controls: 0 for no effect and ±100 for the full control effect; nearly all actives have a fitted effect of over 55% in size
#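 ATXN2-luciferase reporter cells (luciferase flanked by upstream and downstream ATXN2 gene portions) were treated 24 h at 37 °C with compounds at up to 57 uM. SteadyGlo luminescence gave expression; GF-AFC fluorescence gave viability.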
# IL1B secr inh = inhibitors of inflammasome signaling (IL-1 beta secretion); THP-1 LPS/ATP IL-1B secretion, AlphaLISA, 16 h; active compounds read low; 4.7% of 360,000 active; AID 743279; activity change, % at 57.5 µM; in the data active = activity change below about -50%; inconclusive = mostly about -30% to -49%; also: % is scaled to controls: 0 for no effect and ±100 for the full control effect
#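 THP-1 cells pretreated 1 hr with compounds (up to 57.5 uM final), then stimulated with LPS (250 ng/mL final) plus ATP (1.25 mM final); secreted IL-1B measured by AlphaLISA after 16 hr, decreased signal indicating inhibition.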
# S2 tox = cell viability loss in ATXN counter-screen; Potency, µM (top dose mostly 56.7 µM), hits mostly cytotoxic; S2 cells (HEK-293 line with an ATXN2-luciferase reporter) viability, CellTiter-Fluor protease fluorescence, 24 h; 0.49% of 400,000 active; also: potency is read from the fitted curve at half-maximal effect; nearly all actives have a fitted effect of over 40% in size
# SW480 rereplic = DNA re-replication induction in SW480 cells. SW480 DNA re-replication, Hoechst DNA content imaging, 48 h. Potency, µM (doses to about 46.1 µM), for inactives: at the top dose re-replication activation, usual class: activators. 1.8% of 340,000 active. AID 624297; also: potency is read from the fitted curve at half-maximal effect; % of control where 0% means no effect; nearly all actives have a fitted effect of over 55% in size
#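 250 cells/well; 23 nL cpd via pin tool; 48 hr, 37 C, 5% CO2; Hoechst 40 min; imager read of total nuclear intensity, ex 405/em 500-530 nm.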
# PINK1 expr mod = changes PINK1 expression; PINK1 immunofluorescence, high-content cytometry, 24 h; Potency, µM (top dose mostly 76.6 µM), for inactives: at the highest dose activation (PINK1 increase), actives largely listed as activators; 0.2% of 410,000 active; active = well fitted activation curve with a large enough effect; inconclusive = small, poorly fitted or top-dose-only effect; cell line not stated here; also: potency is read from the fitted curve at half-maximal effect; % of control where 0% means no effect; nearly all actives have a fitted effect of over 65% in size
#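 Measures PINK1 amount and localization on or inside mitochondria by immunofluorescence. Stable cells get compounds at 5 concentrations for 24 hours before fixation and staining; CCCP controls included.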
# An asterisk follows results filed as active; i = inactive; ? = inconclusive; . = no result shown; [ ] = another dose, or the depositor's remark. Unless noted, calls follow the shape of the dose curve; as a rule, active = well fitted curve in the direction sought with a large enough effect; inconclusive = small, poorly fitted or top-dose-only effect, or another doubt; inactive = no such curve, though single readings can be large; an effect the other way counts as inactive or inconclusive.
SMILES,MCF10A rereplic,ATXN2 expr inh,IL1B secr inh,S2 tox,SW480 rereplic,PINK1 expr mod
O=C(c1ccc(CS(=O)c2ccccc2Cl)o1)N1CCN(c2cccc(C(F)(F)F)c2)CC1 (centres undefined),.,.,.,.,.,1.6%
COc1ccc(C(C(=O)NCc2ccccc2)N(C(=O)c2snc(C(N)=O)c2N)c2ccccc2OC)cc1 (centres undefined),1.9%,?,-54.5*,i,?,4.2%
O=C(CSc1nnc(-c2ccccc2Br)n1-c1ccccc1)c1ccc(F)cc1,.,-16.4%,.,i,.,-1.1%
O=C(CSc1ncnc2c1cnn2CCc1ccccc1)Nc1cccc(C(F)(F)F)c1,?,-18.2%,-12.7,i,-6.1%,7.3%
CC(NCC(O)COc1ccc2ccccc2c1)c1ccccc1 (centres undefined),?,17.8µM*,-94.4*,?,23.1µM*,-3.7%
Cn1cc([N+](=O)[O-])c(C(=O)Nc2ccc(C3CCCCC3)cc2)n1,?,1.9%,.,?,?,-1.3%
CCCCn1c(N)c(N(CC(C)C)C(=O)c2cnccn2)c(=O)[nH]c1=O,-3.2%,5.0%,4.1,i,18.4µM*,0.2%
Cc1ccc(NC(=O)c2c(C)oc3ccc(O)c(CN4CCCCCC4)c23)c(C)c1,.,.,.,.,.,0.8%
Cc1ccc(Cl)cc1-c1cc(C(=O)NCc2ccccc2)[nH]n1,.,-24.0%,.,i,.,27.9%
Cc1cccc(NC(=O)c2sc3nc(-c4ccccc4)cn3c2C)c1C,.,.,.,.,.,-0.2%
COCCn1c(=N)c(S(=O)(=O)c2ccc(F)cc2)cc2c(=O)n3ccccc3nc21,18.4µM*,6.4%,10.9,i,20.6µM*,0.7%
CCOC(=O)c1c(C)oc2nc(C)nc(N3CCN(c4cccc(C(F)(F)F)c4)CC3)c12,.,-17.8%,.,i,.,0.8%
CCOc1ccc(C(=O)N(Cc2ccc(C(C)C)cc2)Cc2ccco2)cc1,.,.,.,.,.,2.9%
CC1=C(C(=O)OC2CCCC2)C(c2ccc(F)cc2F)CC(=O)N1 (centres undefined),.,-24.2%,.,i,.,5.2%
CCN(CC)CCOCCOC(=O)C(CC)(CC)c1ccccc1 (tested in a mixture with another compound),29.9µM*,.,.,.,0.8%,.
CN(Cc1ccc(OC(F)F)cc1)C(=O)c1cccc(S(=O)(=O)N2CCN(Cc3ccccc3)CC2)c1,-16.4%,?,-59.8*,i,-68.4%,3.2%
O=C(NC1CCCCC1)C(c1ccc2ncccc2c1)N(Cc1ccc2c(c1)OCO2)C(=O)c1cccs1 (centres undefined),-3.9%,?,-69.2*,?,-6.1%,-4.6%[38.3 µM]
COc1ccc(NN=Nc2ccc([N+](=O)[O-])cc2)cc1,-0.1%,23.3%,-18.3,?,-1.7%,1.4%
COc1ccc(CC(=O)Nc2nn(C)c3nc4c(C)cccc4cc23)cc1,3.26µM*,-25.0%,.,.,?,3.5%
CCOC(=O)c1c(S(=O)(=O)NCC(=O)N(C)Cc2ccccc2)c(C)n(C)c1C,.,-1.4%,.,i,.,0.7%
Cc1ccccc1CN1CCC(CNC(=O)C2CCCN(c3ncnc4c3nc3n4CCCCC3)C2)CC1 (centres undefined),2.0%,-13.4%,-85.6*,i,6.2%,0.2%
Clc1ccc(CCNc2nc3ccccc3c3nc(-c4ccccc4)nn23)cc1,.,12.8%,.,i,.,-0.4%
CCOC(=O)c1c(C)sc2c1N(C(=O)CCl)c1cc(Cl)ccc1S2,?,?,-101.1*,17.8µM*,?,-6.0%
Nc1ccc2c(c1)C(=O)c1cc(N)c(Cl)cc1-2,3.7%,-7.6%,-27.9,i,4.9%,5.4%
Cc1ccc(NC(=O)Cn2c(O)c(N=NC(=O)c3ccncc3)c3ccccc32)cc1,4.8%,-17.7%,53.2,?,-5.4%,7.4%
SMILES,MCF10A rereplic,ATXN2 expr inh,IL1B secr inh,S2 tox,SW480 rereplic,PINK1 expr mod
CCCSCCCNC(=O)C1CCN(c2nc3ccccc3nc2C(F)(F)F)CC1,.,1.0%,.,i,.,0.2%
Fc1cccc(Cl)c1CNCCSc1nnnn1-c1ccccc1,.,13.8%,.,i,.,-0.3%
C[C@@H]1C[C@@H](CC(=O)NCC2Cc3cccc(-c4ccncc4)c3O2)NC(=S)N1 (some centres undefined),.,.,.,i,.,2.7%
CCCN1CNc2c(c(=O)[nH]c(=S)n2CCc2ccc(OC)cc2OC)C1,.,.,.,.,.,-0.5%
O=C(c1ccc(COc2ccccc2Cl)o1)N1CCN(Cc2ccc3c(c2)OCO3)CC1,?,?,-12.7,i,-0.8%,19.4%
NC(Cc1ccccc1)c1csc(Nc2ccc(C(=O)c3ccccc3)cc2)n1 (centres undefined),.,?,-68.7*,?,.,-0.9%
O=C1CCCN1CC(O)CS(=O)(=O)c1ccccc1 (centres undefined),-3.1%,3.1%,14.6,i,-12.8%,5.5%[38.3 µM]
CCc1cc2c(cc3c(=O)n(CC(=O)NC(C)C)nc(CC)n32)s1,.,.,.,.,.,-0.1%
COc1ccccc1N=Nc1nc(-c2ccccc2)c(-c2ccccc2)[nH]1,13.4%,-9.2%,-14.3,35.5µM*,0.6%,0.4%
COc1ccc(-c2cnc(N)nc2-c2ccc(OC)cc2O)cc1,15.3%,1.8%,-72.7*,?,0.1%,-2.2%
CN(C)S(=O)(=O)c1cccc(NC(=O)CSc2cccc3cccnc23)c1,?,?,-104.5*,.,?,-1.2%
CCOC(=O)c1nc(S(C)(=O)=O)ncc1Cl,9.6%,?,-98.3*,.,?,-1.7%[38.3 µM]
COc1ccc(N2CCC(CNC(=S)Nc3cccc(C)c3)C2)cc1 (centres undefined),-0.6%,-6.2%,-77.5*,i,-8.4%,6.6%
CC(C)(C)C(=O)Cn1ncc(Br)c(Br)c1=O,5.8µM*,?,-99.7*,.,7.31µM*,-0.6%
COc1ccc(Cn2c(O)c(C=Nc3ccccc3C(=O)O)c3ccccc3c2=O)cc1,?,-8.2%,24.1,?,-6.7%,-0.2%
CCn1cc(CN2CCCC(CO)(Cc3ccc(F)cc3)C2)c2ccccc21 (centres undefined),11.4%,?,-65.3*,i,21.6%,0.9%
CCCCCCCC(=O)[O-].CCCCCCCC(=O)[O-].[Zn+2],.,-2.0%,.,i,.,.
COc1cc(C2Nc3ccc4ncccc4c3C3=C2C(=O)CCC3)ccc1O (centres undefined),16.4µM*,20.2%,8.6,?,20.6µM*,-0.9%
